Measured values: PubChem BioAssay (EPA / NIEHS)
Activity calls are given as the source filed them. Rule for the calls: active = hit-call score of the fitted dose curve at least 0.9, where 1 is the maximum; inactive = score below 0.9.

Columns and labels:
Conditions in all cases: mRNA level, 48 h; actives raise or lower the signal
[1] = read-out: Insulin-like growth factor-binding protein 1 (IGFBP1), IGFBP1 (gene 3484); experiment: LTEA_HepaRG_IGFBP1: Life Technologies and Expression Analysis (LTEA) Assay for Insulin-like growth factor-binding protein 1 (IGFBP1) using HepaRG (AID 2283508)
Outline: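 Thawed HepaRG cells are plated for 48 h, switched to serum-free induction medium, then dosed in duplicate for another 48 h (100 uM top, half-log steps). Lysates in RLT go to qRT-PCR, and gain or loss of signal is fitted relative to vehicle.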

[2] = read-out: Interleukin 6 (IL6), IL6 (gene 3569); experiment: LTEA_HepaRG_IL6: Life Technologies and Expression Analysis (LTEA) Assay for Interleukin 6 (IL6) using HepaRG (AID 2283509)
Outline: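 HepaRG cells exposed in duplicate for 48 h to eight half-log concentrations, top 100 uM, in 0.5% DMSO serum-free induction medium. mRNA measured by qRT-PCR, normalized to ACTB, GAPDH and POLR2A. Bidirectional fit versus DMSO.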

[3] = read-out: Potassium channel subfamily K member 1 (KCNK1), KCNK1 (gene 3775); experiment: LTEA_HepaRG_KCNK1: Life Technologies and Expression Analysis (LTEA) Assay for Potassium channel subfamily K member 1 (KCNK1) using HepaRG (AID 2283511)
Outline: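 Differentiated HepaRG cells, 48 h exposure in serum-free induction medium with 0.5% DMSO; 8 concentrations, half-log from 100 uM, duplicate. KCNK1 mRNA by qRT-PCR, normalized to ACTB, GAPDH, POLR2A; bidirectional fit vs DMSO.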

[4] = read-out: Keratin 19 (KRT19), KRT19 (gene 3880); experiment: LTEA_HepaRG_KRT19: Life Technologies and Expression Analysis (LTEA) Assay for Keratin 19 (KRT19) using HepaRG (AID 2283512)
Outline: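 KRT19 transcript levels, measured by Fluidigm qRT-PCR against three housekeeping genes, are fitted for gain or loss of signal relative to DMSO. Human HepaRG cells receive test chemicals (top 100 uM, half-log steps, 0.5% DMSO) for 48 hours.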

[5] = read-out: JUN Transcription Factor, JUN (gene 3725); experiment: LTEA_HepaRG_JUN: Life Technologies and Expression Analysis (LTEA) Assay for JUN Transcription Factor using HepaRG (AID 2283513)
Outline: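 Differentiated HepaRG cells were exposed to chemicals for 48 h in serum-free induction medium, 8 concentrations from 100 uM in half-log steps, 0.5% DMSO vehicle, in duplicate. JUN mRNA was quantified by TaqMan qRT-PCR, normalized to ACTB, GAPDH, POLR2A.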

[6] = read-out: Lipase C (LIPC), LIPC (gene 3990); experiment: LTEA_HepaRG_LIPC: Life Technologies and Expression Analysis (LTEA) Assay for Lipase C (LIPC) using HepaRG (AID 2283514)
Outline: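 HepaRG cells, 48 h after plating, treated in duplicate for 48 h in serum-free induction medium over 8 half-log concentrations from 100 uM, 0.5% DMSO. LIPC mRNA by TaqMan qRT-PCR normalized to ACTB/GAPDH/POLR2A; bidirectional fit versus DMSO.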

[7] = read-out: Lipoprotein lipase (LPL), LPL (gene 4023); experiment: LTEA_HepaRG_LPL: Life Technologies and Expression Analysis (LTEA) Assay for Lipoprotein lipase (LPL) using HepaRG (AID 2283515)
Outline: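 Differentiated HepaRG cells, plated 48 h, then exposed 48 h in serum-free induction medium to 8 concentrations (top 100 uM, half-log steps) in 0.5% DMSO, duplicate. LPL mRNA measured by qRT-PCR, normalized to ACTB, GAPDH and POLR2A.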

[8] = read-out: MicroRNA 122 (MIR122), gene 406906; experiment: LTEA_HepaRG_MIR122: Life Technologies and Expression Analysis (LTEA) Assay for MicroRNA 122 (MIR122) using HepaRG (AID 2283516); note: the transcript read is the microRNA miR-122
Outline: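 Differentiated human HepaRG cells were exposed 48 h in serum-free induction medium to eight half-log concentrations (top 100 uM, 0.5% DMSO). Transcript level was measured by TaqMan qRT-PCR, normalized to ACTB, GAPDH and POLR2A, and fitted bidirectionally versus DMSO.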

[9] = read-out: matrix metalloproteinase-10 (MMP10), MMP10 (gene 4319); experiment: LTEA_HepaRG_MMP10: Life Technologies and Expression Analysis (LTEA) Assay for matrix metalloproteinase-10 (MMP10) using HepaRG (AID 2283517)
Outline: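 Differentiated HepaRG cells in serum-free induction medium exposed 48 h in duplicate to 8-point half-log series up to 100 uM in 0.5% DMSO. mRNA quantified by qRT-PCR, normalised to ACTB, GAPDH, POLR2A; bidirectional fit versus DMSO.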

[10] = read-out: MYC, MYC (gene 4609); experiment: LTEA_HepaRG_MYC: Life Technologies and Expression Analysis (LTEA) Assay for MYC using HepaRG (AID 2283518)
Outline: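 HepaRG, ~100,000 cells/well, collagen I; 48 h plating; serum-free induction medium; 48 h dosing, duplicate, 100 uM top, half-log, 0.5% DMSO; total RNA → qRT-PCR MYC; gain/loss fit vs DMSO.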

[11] = read-out: matrix metalloproteinase-3 (MMP3), MMP3 (gene 4314); experiment: LTEA_HepaRG_MMP3: Life Technologies and Expression Analysis (LTEA) Assay for matrix metalloproteinase-3 (MMP3) using HepaRG (AID 2283519)
Outline: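 HepaRG cells (~100,000/well) in serum-free induction medium were dosed in duplicate for 48 h with an 8-point half-log series from 100 uM, 0.5% DMSO. MMP3 mRNA was quantified by Fluidigm TaqMan qRT-PCR, normalized to three housekeeping genes.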

[12] = read-out: Paternally Expressed 10 (PEG10), PEG10 (gene 23089); experiment: LTEA_HepaRG_PEG10: Life Technologies and Expression Analysis (LTEA) Assay for Paternally Expressed 10 (PEG10) using HepaRG (AID 2283520)
Outline: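 Differentiated HepaRG cells, plated 48 h then switched to serum-free induction medium, were exposed in duplicate for 48 h to eight half-log concentrations topping at 100 uM in 0.5% DMSO. PEG10 mRNA was quantified by TaqMan qRT-PCR, normalised to ACTB, GAPDH and POLR2A.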

[13] = read-out: Nuclear factor NF-kappa-B p105 subunit (Homo sapiens) (UniProt P19838); experiment: LTEA_HepaRG_NFKB1: Life Technologies and Expression Analysis (LTEA) Assay for Nuclear Factor Kappa B Subunit 1 (NFKB1) using HepaRG (AID 2283521);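 note: TaqMan qRT-PCR transcript normalised to ACTB GAPDH and POLR2A housekeeping genes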
Outline: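 Differentiated human HepaRG cells in serum-free induction medium with 0.5% DMSO were exposed for 48 h to eight half-log concentrations, top 100 uM, in duplicate. NFKB1 mRNA measured by Fluidigm TaqMan qRT-PCR, normalised to ACTB, GAPDH and POLR2A; bidirectional fit versus DMSO.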

[14] = read-out: Protein phosphatase 2A (PPP2R4), PTPA (gene 5524); experiment: LTEA_HepaRG_PPP2R4: Life Technologies and Expression Analysis (LTEA) Assay for Protein phosphatase 2A (PPP2R4) using HepaRG (AID 2283522)
Outline: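 Differentiated HepaRG cells in serum-free induction medium were exposed in duplicate for 48 h to eight concentrations, top 100 uM with half-log dilutions, in 0.5% DMSO. PPP2R4 mRNA was quantified by TaqMan qRT-PCR, normalized to ACTB, GAPDH and POLR2A.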

[15] = read-out: Phosphatase and tensin (PTEN), PTEN (gene 5728); experiment: LTEA_HepaRG_PTEN: Life Technologies and Expression Analysis (LTEA) Assay for Phosphatase and tensin (PTEN) using HepaRG (AID 2283523)
Outline: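 HepaRG cells, 48 h after plating, exposed in duplicate for 48 h in serum-free induction medium to 8 half-log concentrations up to 100 uM (0.5% DMSO). PTEN mRNA by qRT-PCR, normalized to ACTB, GAPDH, POLR2A; bidirectional fit versus DMSO.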

[16] = read-out: solute carrier (SLC22A1), SLC22A1 (gene 6580); experiment: LTEA_HepaRG_SLC22A1: Life Technologies and Expression Analysis (LTEA) Assay for solute carrier (SLC22A1) using HepaRG (AID 2283524)
Outline: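 Differentiated human HepaRG cells in serum-free induction medium, exposed 48 h in duplicate to 8-point half-log series from 100 µM top in 0.5% DMSO. SLC22A1 mRNA by TaqMan qRT-PCR normalized to ACTB, GAPDH, POLR2A; bidirectional fit versus DMSO.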

[17] = read-out: Pyruvate Dehydrogenase Kinase 4 (PDK4), PDK4 (gene 5166); experiment: LTEA_HepaRG_PDK4: Life Technologies and Expression Analysis (LTEA) Assay for Pyruvate Dehydrogenase Kinase 4 (PDK4) using HepaRG (AID 2283525)
Outline: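 HepaRG cells plated 48 h, then switched to serum-free induction medium and exposed in duplicate for 48 h to 8 half-log concentrations from 100 uM in 0.5% DMSO. PDK4 mRNA measured by qRT-PCR, normalized to ACTB, GAPDH and POLR2A; bidirectional fit versus DMSO.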

[18] = read-out: NAD(P)H dehydrogenase [quinone] 1 (NQO1), NQO1 (gene 1728); experiment: LTEA_HepaRG_NQO1: Life Technologies and Expression Analysis (LTEA) Assay for NAD(P)H dehydrogenase [quinone] 1 (NQO1) using HepaRG (AID 2283526)
Outline: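 Differentiated HepaRG cells, plated 48 h and then switched to serum-free induction medium, were exposed in duplicate for 48 h to 8-point half-log concentrations up to 100 uM in 0.5% DMSO. mRNA measured by qRT-PCR, normalized to ACTB, GAPDH, POLR2A; bidirectional fit versus DMSO.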

[19] = read-out: Nuclear factor erythroid 2-related factor 2 (Homo sapiens) (UniProt Q16236); experiment: LTEA_HepaRG_NFE2L2: Life Technologies and Expression Analysis (LTEA) Assay for Nuclear factor erythroid 2-related factor 2 (NFE2L2) Transcription Factor using HepaRG (AID 2283527);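 note: TaqMan qRT-PCR transcript level normalised to ACTB GAPDH and POLR2A housekeeping genes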
Outline: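 Differentiated human HepaRG cells, serum-free induction medium, exposed 48 h in duplicate to eight half-log concentrations up to 100 uM in 0.5% DMSO. NFE2L2 mRNA by Fluidigm TaqMan qRT-PCR, normalised to ACTB, GAPDH, POLR2A; bidirectional change versus DMSO.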

[20] = read-out: Interleukin 6 Receptor (IL6R), IL6R (gene 3570); experiment: LTEA_HepaRG_IL6R: Life Technologies and Expression Analysis (LTEA) Assay for Interleukin 6 Receptor (IL6R) using HepaRG (AID 2283510);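 for AC50: TaqMan qRT-PCR signal normalized to ACTB GAPDH and POLR2A housekeeping genes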
Outline: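 Differentiated human HepaRG cells, plated 48 h then switched to serum-free induction medium, were dosed in duplicate for 48 h at eight half-log concentrations up to 100 uM in 0.5% DMSO. IL6R mRNA quantified by qRT-PCR, normalized to ACTB/GAPDH/POLR2A; bidirectional fit versus DMSO.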

Measured: AC50

Sequence of Nuclear factor NF-kappa-B p105 subunit (Homo sapiens) (P19838 whole entry, looked up): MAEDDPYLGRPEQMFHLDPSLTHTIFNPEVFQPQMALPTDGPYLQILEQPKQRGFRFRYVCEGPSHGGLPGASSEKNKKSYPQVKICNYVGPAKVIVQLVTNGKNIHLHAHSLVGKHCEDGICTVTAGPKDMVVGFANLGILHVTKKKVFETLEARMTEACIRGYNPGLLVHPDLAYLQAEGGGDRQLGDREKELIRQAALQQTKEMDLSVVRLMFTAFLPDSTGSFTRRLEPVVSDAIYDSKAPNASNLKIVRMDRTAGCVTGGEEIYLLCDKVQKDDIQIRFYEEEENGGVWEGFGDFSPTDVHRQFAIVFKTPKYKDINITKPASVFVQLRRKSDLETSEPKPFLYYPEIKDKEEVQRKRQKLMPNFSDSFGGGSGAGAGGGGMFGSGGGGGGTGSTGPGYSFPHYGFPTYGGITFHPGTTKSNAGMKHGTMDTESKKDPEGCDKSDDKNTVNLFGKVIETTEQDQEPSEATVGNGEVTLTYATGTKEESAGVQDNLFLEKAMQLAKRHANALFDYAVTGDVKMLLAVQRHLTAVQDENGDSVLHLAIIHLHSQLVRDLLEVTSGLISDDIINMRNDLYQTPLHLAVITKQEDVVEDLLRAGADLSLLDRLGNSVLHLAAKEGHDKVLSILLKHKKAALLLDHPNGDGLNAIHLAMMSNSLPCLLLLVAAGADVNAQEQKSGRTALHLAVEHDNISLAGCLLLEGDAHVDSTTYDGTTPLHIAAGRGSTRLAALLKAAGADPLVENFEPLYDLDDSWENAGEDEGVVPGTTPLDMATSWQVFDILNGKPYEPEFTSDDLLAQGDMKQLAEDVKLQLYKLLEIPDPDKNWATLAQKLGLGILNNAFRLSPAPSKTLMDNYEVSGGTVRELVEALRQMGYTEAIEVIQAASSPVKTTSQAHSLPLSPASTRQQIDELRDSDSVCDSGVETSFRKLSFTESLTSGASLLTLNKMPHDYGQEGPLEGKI
Sequence of Nuclear factor erythroid 2-related factor 2 (Homo sapiens) (Q16236 whole entry, looked up): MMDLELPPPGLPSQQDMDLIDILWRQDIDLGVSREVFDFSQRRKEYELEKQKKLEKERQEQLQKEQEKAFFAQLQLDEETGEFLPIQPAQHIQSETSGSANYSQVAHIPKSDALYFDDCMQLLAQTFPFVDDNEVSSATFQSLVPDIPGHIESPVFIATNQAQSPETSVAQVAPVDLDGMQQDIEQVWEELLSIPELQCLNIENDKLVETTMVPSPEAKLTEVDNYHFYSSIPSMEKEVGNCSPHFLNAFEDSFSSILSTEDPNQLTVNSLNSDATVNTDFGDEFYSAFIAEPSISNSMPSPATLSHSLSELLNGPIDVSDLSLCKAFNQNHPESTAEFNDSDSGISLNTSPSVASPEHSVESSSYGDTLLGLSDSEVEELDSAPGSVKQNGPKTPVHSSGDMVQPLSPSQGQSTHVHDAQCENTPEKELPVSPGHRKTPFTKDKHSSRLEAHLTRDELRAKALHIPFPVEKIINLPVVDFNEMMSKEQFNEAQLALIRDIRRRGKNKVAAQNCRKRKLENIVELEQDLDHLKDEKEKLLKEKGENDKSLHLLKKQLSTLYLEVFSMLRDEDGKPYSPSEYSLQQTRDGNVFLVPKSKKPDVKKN

CCNc1cccc(C)c1
not listed: [20]
inactive: all other assays above

Nc1ccccc1N
active: [1] 13.4 µM | [20] 72.3 µM | [4] 3.62 µM | [6] 62.7 µM | [7] 50 µM | [8] 71.4 µM | [10] 7.08 µM | [11] 81.8 µM | [12] 64.8 µM | [14] 77.5 µM | [15] 67.4 µM | [16] 62.4 µM | [17] 81.8 µM
inactive: [2] | [3] | [5] | [9] | [13] | [18] | [19]

CC1(C)NC(=O)NC1=O
not listed: [20]
inactive: all other assays above

Cc1nc(-c2ccc3c(c2)CCN(CCC2CCC(NC(=O)/C=C/c4ccc(F)cc4)CC2)CC3)no1 (stereo not drawn)
inactive: all assays above
